Screening results as filed in PubChem.
HSD17B inhib: inhibitors of human HSD17B10 dehydrogenase | Q99714 | recombinant HSD17B10, NADH fluorescence kinetic | Potency, µM (top dose mostly 57.1 µM), without a hit: at the top dose activity change, negative = inhibition, usual class: inhibitors | 7.6% of 75,000 active;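 further: the protocol describes HADH2 (HSD17B10) and not the HSD17B4 of the title; potency means the concentration at half of the fitted maximal effect; on the % scale 0 is the no-effect control and ±100 the full control effect; nearly all actives have a fitted effect of over 70% in size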
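His-tagged E. coli-expressed HADH2 at 20 nM in 100 mM Tris-HCl pH 9.0 with 0.01 % Tween-20, preincubated 15 min with compound at room temperature. Reaction with 1 mM NAD+ and 90 uM beta-hydroxybutyryl coenzyme A; NADH fluorescence (360/450 nm) read kinetically over 4 min, last minus first point.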
A350 fluor: A350 region autofluorescence | max dye-equivalent concentration, M | Compound autofluorescence, 340/450 nm, Alexa 350 dye-equivalents; active compounds read high | 11% of 59,000 active; in the data active means max dye-equivalent concentration above about 10 nM; inconclusive means mostly about 1.1 nM to 9.6 nM
CRE-bla Fsk: modulators of forskolin-stimulated CRE signaling in CHO cells | Potency, µM (doses to about 38.2 µM), without a hit: at the top dose activity change, negative = inhibition, hits mostly activators | AID 662 | 2.5% of 71,000 active | CHO CRE-bla reporter (cAMP response element driving beta-lactamase), forskolin EC10, beta-lactamase ratio; active means well fitted activation curve with a large enough effect in the signal ratio, with a control signal flat, not every such curve was filed as active; inconclusive means small, poorly fitted or top-dose-only effect, or effect the other way, or a change in a side signal; the % refers to the signal ratio; further: potency means the concentration at half of the fitted maximal effect; % of control where 0% means no effect
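Titrated compounds plus EC10 NKH 477 on CHO CRE-bla cells, 3 h, 37 °C. CCF4, 2 h RT. Ratio 460/530 nm → AC50.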
HADH2 inhib: inhibitors of human HADH2 dehydrogenase; recombinant HADH2, NADH fluorescence, beta-hydroxybutyryl-CoA; Potency, µM (doses to about 57.1 µM), without a hit: at the top dose activity change, negative = inhibition, usual class: inhibitors; 3.4% of 73,000 active; AID 886; further: potency means the concentration at half of the fitted maximal effect; on the % scale 0 is the no-effect control and ±100 the full control effect; nearly all actives have a fitted effect of over 60% in size
Target sequence (Q99714 whole entry, looked up, one chain of several): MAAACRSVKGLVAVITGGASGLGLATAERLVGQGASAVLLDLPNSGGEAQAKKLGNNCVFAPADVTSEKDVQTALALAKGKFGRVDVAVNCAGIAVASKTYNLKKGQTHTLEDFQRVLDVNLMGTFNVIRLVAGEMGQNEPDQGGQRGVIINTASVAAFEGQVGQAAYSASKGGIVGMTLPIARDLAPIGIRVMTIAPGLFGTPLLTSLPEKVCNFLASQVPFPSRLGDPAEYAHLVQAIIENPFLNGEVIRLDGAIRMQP
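His-tagged recombinant enzyme from E. coli, 20 nM, preincubated 15 min RT with compound; reaction started with 1 mM NAD+ and 90 uM beta-hydroxybutyryl-CoA in 100 mM Tris-HCl pH 9.0. NADH fluorescence (ex 360/em 450) read over 4 min; last-minus-first difference.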
AID923: qHTS Assay for Allosteric/Competitive Inhibitors of Caspase-1: Spectroscopic Profiling in AFC Spectral Region; 1.1% of 75,000 active; Potency, µM (highest dose often 57.5 µM), for the others: at the highest dose fluorescence increase, hits mostly activators; compound fluorescence, AFC spectral region (405/520 nm); further: potency means the concentration at half of the fitted maximal effect; 0% is about no effect
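Compound autofluorescence profiled at 405 nm ex/520 nm em during kinetic caspase 1 run (50 nM enzyme, 5 uM Ac-WEHD-AFC, HEPES pH 7.5, 10 mM DTT). Titration up to 57 uM; baseline from regression intercept, normalized to AFC standard curve.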
4-MU autofl: 4-MU region autofluorescence. compound autofluorescence, 340/450 nm, 4-MU equivalents; active compounds read high. max dye-equivalent concentration, M. 11% of 59,000 active; in the data active means max dye-equivalent concentration above about 10 nM; inconclusive means mostly about 1.1 nM to 9.6 nM
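Intrinsic fluorescence at 340/450 nm (ex/em) was read after 15 min at room temperature in pH 8.0, 100 mM Tris. Each compound concentration expressed as 4-MU-equivalent concentration from a six-point 4-MU standard series on each plate.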
The depositor's hits bear a star; i = inactive; ? = inconclusive; . = no result given; [ ] = dose if it differs, or a comment. An excerpt weighted towards active compounds, which were near 14% of everything screened. Unless noted, the call rests on the fitted dose curve; in most records, active means well fitted curve in the direction sought with a large enough effect; inconclusive means small, poorly fitted or top-dose-only effect, or another doubt; inactive means no such curve, though single readings can be large; an effect the other way counts as inactive or inconclusive.

SMILES	HSD17B inhib	A350 fluor	CRE-bla Fsk	HADH2 inhib	AID923	4-MU autofl
CCN(CC)CCNc1ncnc2c1[nH]c1ccc(OC)cc12	.	5.4e-08M*	.	.	.	4.9e-08M*
CC(C)OCCCNc1ncnc2c1[nH]c1ccccc12	32µM*	?	?	25%	4%	i
COc1ccc(C(=O)Nc2cc(C)on2)cc1	3%	.	?	-1%[11.4 µM]	0%	.
Cc1cc(N(C)C)c(C#N)c(N2CCOCC2)n1	-21%	i	?	1%	2%	i
COC(=O)Nc1c(C(=O)OC)cc(OC)c(OC)c1OC	?	.	2%	-13%	2%	.
N#Cc1nc(-c2ccc(OCc3ccccc3Cl)cc2)oc1NCCCn1ccnc1	?	?	?	-2%	0%	i
COc1ccc(OC)c(NC(=O)Cn2cc(C(=O)c3ccco3)c3ccccc32)c1	?	1.5e-08M*	?	-4%	2%	1.8e-08M*
C[n+]1cc2c3c(ccc2c2ccc4cc5c(cc4c21)OCO5)OCO3	25µM*	?	?	-9%[25.6 µM]	2%	?
CCc1nc2ccccc2n1Cc1ccc(OC)c(OC)c1	8%	i	?	9%	4%	i
O=S(=O)(c1ccc(Br)s1)n1cccn1	0%	i	27%	-4%	-2%	i
COc1ccccc1CNc1ccnc(-c2ccc(N(C)C)cc2)n1	4µM*	?	13µM*	?	7%	?
COc1cc2c(cc1OC)-c1cc(OCCN3CCOCC3)nc(=O)n1CC2	25µM*	2.9e-07M*	7.9µM*	3.2µM*	7%	5.3e-07M*
CC1(C)Cc2c(c(N3CCOCC3)nc3sc(C#N)c(N)c23)CS1	.	2.1e-07M*	.	.	.	1.6e-07M*
COc1cccc2cc(-c3cn4cccc(C)c4n3)c(=O)oc12	-3%	1.4e-07M*	16%	-5%	11%	1.1e-07M*
COC(=O)CN(c1ccccc1OC)S(=O)(=O)c1ccccc1	-1%	i	-5%	0%	0%	i
Cc1ccc2nc(-c3ccccn3)cc(C(=O)NC3CCN(C)CC3)c2c1	13µM*	?	-1%	-16%	1%	?
CC(=O)C(=[N+]=[N-])C(=O)NCc1ccccc1	.	i	.	.	.	i
c1ccc(C2=Nn3c(nnc3-c3ccncc3)SC2)cc1	4%	?	?	14%	1%	i
COC(=O)c1[nH]c2ccc(Cl)cc2c1NC(=O)CN1CCc2cc(OC)c(OC)cc2C1	-24%	i	12%	-4%	0%	i
CC(NC(=O)COc1ccccc1)C1COc2ccccc2O1 (configuration not stated)	-13%	i	-5%	4%	-1%	i
O=S(=O)(Nc1ccc2c(c1)nc1n2CCN(Cc2ccccc2)C1)c1ccccc1	?	1.2e-08M*	-8%	16%	7%	1e-08M*
COC(=O)c1cn(CC(=O)N2CCCCCC2)c2ccccc12	8%	i	16%	6%	1%	i
O=C1C2=C(Nc3ccccc3SC2c2ccco2)c2ccccc21 (configuration not stated)	-15%	.	?	25µM*	-3%	.
c1ccc2oc(SCc3cn4ccccc4n3)nc2c1	8%	i	?	18%	1%	i
O=C(c1ccccc1)N1CC(COc2ccccc2)OC(c2cccnc2)O1 (configuration not stated)	7%	i	-5%	-3%	-1%	i
Cc1cccc2cc3c(N)c(C#N)sc3nc12	-15%	2.1e-08M*	?	?	5%	1.9e-08M*
N#Cc1c(NC(=O)CSc2ncnc3sccc23)oc(-c2ccco2)c1-c1ccco1	20µM*	i	?	16µM*	1%	i
O=C(NCc1ccco1)c1ccccc1NS(=O)(=O)c1ccc2c(c1)OCCO2	32µM*	?	-12%	32µM*	1%	?
